From PMC7862700, “An all-to-all approach to the identification of sequence-specific readers for epigenetic DNA modifications on cytosine” come the findings set out here.

Common to all, as to experiment: DAPPL (digital affinity profiling via proximity ligation, sequencing); 10 mM Tris-HCl pH 7.5, 50 mM NaCl, 1 mM DTT, 4% glycerol, room temperature, 30 min; GST-TFs on glutathione beads, 16-mer random dsDNA library, 0.1% formaldehyde crosslink after washing; high values mean tight binding
Common to all, as to details: protein: recombinant; tags: N-terminal GST; dsDNA, one strand shown

The target of one assay is T1, ELK1 (Homo sapiens, UniProt P19419 1-428).
T1 sequence: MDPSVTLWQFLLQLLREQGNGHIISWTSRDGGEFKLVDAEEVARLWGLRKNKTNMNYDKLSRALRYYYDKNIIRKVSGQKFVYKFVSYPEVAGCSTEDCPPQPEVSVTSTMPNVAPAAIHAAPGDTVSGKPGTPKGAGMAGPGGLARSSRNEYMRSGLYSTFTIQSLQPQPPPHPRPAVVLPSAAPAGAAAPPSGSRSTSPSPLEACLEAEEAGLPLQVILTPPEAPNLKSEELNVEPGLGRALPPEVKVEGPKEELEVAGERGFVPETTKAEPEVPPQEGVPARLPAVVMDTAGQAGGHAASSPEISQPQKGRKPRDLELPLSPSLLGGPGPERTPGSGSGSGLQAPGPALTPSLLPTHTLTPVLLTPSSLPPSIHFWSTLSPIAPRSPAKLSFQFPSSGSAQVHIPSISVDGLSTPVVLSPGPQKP
A digest of the protocol: (§1)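 Binding signal is each hexamer's read frequency for a factor divided by its frequency in the tag-only sample. The factors were GST-fused human transcription factors from yeast, captured on glutathione beads, DNA-barcoded and pooled with that sample. Pools were incubated with 200 nmole of a random double-stranded 16-mer DNA library in Tris/NaCl/DTT/glycerol buffer at room temperature for 30 min, then washed, crosslinked with 0.1% formaldehyde, proximity-ligated with BsaI/T4 ligase (1 h, 37 °C), PCR-amplified and sequenced on an Illumina NextSeq500.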

Another assay addresses T2, GABPA (Homo sapiens, UniProt Q06546 1-454).
T2 sequence: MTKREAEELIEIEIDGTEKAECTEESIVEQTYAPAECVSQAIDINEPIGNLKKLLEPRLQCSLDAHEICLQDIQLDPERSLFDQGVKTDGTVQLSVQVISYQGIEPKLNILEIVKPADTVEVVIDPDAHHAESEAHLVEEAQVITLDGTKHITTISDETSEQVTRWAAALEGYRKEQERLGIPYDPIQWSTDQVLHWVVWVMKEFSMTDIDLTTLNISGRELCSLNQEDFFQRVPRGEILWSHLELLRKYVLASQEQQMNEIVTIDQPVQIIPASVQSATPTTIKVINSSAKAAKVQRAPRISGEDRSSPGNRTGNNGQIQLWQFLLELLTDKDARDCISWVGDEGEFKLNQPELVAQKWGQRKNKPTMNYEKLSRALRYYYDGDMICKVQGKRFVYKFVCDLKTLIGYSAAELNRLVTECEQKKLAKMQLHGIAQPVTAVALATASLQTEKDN
A digest of the protocol: as §1

Another assay has as its target T3, ERG (Homo sapiens, UniProt P11308 1-479).
T3 sequence: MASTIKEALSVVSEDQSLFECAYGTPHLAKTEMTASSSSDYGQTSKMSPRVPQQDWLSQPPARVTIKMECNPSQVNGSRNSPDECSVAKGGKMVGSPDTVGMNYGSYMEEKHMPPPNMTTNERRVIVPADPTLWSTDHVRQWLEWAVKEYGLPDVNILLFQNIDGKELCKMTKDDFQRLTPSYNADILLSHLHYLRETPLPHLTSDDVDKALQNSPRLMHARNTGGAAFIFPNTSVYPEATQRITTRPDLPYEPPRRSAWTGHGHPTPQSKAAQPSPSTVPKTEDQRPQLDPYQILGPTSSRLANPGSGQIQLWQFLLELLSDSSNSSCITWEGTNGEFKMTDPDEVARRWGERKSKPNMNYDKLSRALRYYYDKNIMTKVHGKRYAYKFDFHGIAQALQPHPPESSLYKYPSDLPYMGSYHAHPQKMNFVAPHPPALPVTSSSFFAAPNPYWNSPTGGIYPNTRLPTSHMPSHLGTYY
A digest of the protocol:
as §1

Another assay has as its target ELF1 (Homo sapiens, UniProt P32519 1-619). A digest of the protocol: as §1
The next assay concerns the target T4, EHF (Homo sapiens, UniProt Q9NZC4 1-300).
T4 sequence: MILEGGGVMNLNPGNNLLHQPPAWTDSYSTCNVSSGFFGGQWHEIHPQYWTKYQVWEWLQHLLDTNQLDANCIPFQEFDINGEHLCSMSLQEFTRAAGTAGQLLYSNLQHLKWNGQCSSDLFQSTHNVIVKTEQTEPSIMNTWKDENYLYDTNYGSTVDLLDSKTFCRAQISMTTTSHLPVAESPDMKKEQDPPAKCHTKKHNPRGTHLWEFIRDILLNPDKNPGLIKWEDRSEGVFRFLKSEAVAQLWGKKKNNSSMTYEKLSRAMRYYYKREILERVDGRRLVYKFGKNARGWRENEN
The method in brief: as §1

For the next assay, the target named is SPI1 (Homo sapiens, UniProt P17947 1-270). A digest of the protocol: as §1
Another assay has as its target SPIB (Homo sapiens, UniProt Q01892 1-262). The method in brief: as §1
A further assay addresses T5, FEV (Homo sapiens, UniProt Q99581 1-238).
T5 sequence: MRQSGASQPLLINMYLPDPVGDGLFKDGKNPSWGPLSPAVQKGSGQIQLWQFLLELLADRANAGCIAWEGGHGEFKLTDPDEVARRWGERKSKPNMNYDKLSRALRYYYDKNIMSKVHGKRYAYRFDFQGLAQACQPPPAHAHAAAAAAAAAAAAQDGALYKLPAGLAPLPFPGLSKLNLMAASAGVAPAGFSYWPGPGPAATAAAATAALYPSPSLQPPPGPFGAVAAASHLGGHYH
A digest of the protocol:
as §1

A further assay concerns the target ETV5 (Homo sapiens, UniProt P41161 1-510). The method in brief:
as §1

A further assay concerns the target ELF4 (Homo sapiens, UniProt Q99607 1-663). The method in brief: as §1
A further assay deals with T6, ELK4 (Homo sapiens, UniProt P28324-2 1-405).
T6 sequence: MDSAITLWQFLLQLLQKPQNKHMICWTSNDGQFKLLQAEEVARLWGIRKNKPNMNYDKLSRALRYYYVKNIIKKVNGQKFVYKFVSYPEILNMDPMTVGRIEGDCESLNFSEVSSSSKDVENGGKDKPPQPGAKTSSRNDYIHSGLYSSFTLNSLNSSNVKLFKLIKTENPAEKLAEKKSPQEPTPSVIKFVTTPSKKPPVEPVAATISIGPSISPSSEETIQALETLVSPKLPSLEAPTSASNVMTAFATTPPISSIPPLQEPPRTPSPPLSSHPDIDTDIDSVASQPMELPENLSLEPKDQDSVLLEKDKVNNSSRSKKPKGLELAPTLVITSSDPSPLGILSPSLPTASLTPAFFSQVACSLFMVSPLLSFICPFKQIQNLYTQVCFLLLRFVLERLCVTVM
A digest of the protocol:
as §1

A further assay addresses T7, ELF3 (Homo sapiens, UniProt P78545 1-371).
T7 sequence: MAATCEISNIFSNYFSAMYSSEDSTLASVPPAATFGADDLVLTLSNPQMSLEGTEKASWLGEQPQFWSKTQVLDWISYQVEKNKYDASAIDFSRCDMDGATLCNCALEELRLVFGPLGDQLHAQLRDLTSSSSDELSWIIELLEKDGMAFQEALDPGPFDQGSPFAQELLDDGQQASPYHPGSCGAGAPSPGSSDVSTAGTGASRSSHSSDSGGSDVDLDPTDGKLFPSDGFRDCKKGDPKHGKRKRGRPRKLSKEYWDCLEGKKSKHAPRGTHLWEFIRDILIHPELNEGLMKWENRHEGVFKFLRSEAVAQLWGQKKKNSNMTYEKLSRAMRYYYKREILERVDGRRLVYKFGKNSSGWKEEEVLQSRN
The method in brief:
as §1

For the next assay, the target named is ETV1 (Homo sapiens, UniProt P50549 1-477). The method in brief:
as §1

The next assay has as its target T8, ERF (Homo sapiens, UniProt P50548 1-548).
T8 sequence: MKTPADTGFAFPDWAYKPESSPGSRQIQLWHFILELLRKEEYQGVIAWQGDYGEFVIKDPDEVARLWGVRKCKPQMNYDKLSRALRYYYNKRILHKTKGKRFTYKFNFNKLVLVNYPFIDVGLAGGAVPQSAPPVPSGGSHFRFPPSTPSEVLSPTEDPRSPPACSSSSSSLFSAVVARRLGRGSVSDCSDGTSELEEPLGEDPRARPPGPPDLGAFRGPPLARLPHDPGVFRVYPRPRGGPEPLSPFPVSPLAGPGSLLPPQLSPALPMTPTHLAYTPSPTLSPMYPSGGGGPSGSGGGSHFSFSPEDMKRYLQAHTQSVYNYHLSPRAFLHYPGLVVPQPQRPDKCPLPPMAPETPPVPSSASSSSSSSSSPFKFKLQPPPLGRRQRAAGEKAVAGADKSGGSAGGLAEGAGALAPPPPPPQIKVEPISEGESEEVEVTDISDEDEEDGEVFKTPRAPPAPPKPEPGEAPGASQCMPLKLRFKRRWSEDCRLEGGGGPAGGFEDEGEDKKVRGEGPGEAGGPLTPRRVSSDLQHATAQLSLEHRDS
A digest of the protocol:
as §1

The target of another assay is T9, ETV3L (Homo sapiens, UniProt Q6ZN32 1-361).
T9 sequence: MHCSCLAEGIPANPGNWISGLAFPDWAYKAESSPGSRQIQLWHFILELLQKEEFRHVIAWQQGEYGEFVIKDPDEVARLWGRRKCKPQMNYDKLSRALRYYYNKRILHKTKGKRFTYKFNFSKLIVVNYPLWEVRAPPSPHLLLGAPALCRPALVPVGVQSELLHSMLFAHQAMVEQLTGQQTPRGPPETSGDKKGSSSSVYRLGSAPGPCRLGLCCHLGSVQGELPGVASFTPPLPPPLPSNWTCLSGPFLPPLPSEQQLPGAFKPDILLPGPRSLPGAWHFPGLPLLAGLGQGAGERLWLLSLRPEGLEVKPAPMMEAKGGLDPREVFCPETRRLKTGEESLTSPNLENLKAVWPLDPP
The method in brief:
as §1

A further assay deals with T10, ETS2 (Homo sapiens, UniProt P15036 1-469).
T10 sequence: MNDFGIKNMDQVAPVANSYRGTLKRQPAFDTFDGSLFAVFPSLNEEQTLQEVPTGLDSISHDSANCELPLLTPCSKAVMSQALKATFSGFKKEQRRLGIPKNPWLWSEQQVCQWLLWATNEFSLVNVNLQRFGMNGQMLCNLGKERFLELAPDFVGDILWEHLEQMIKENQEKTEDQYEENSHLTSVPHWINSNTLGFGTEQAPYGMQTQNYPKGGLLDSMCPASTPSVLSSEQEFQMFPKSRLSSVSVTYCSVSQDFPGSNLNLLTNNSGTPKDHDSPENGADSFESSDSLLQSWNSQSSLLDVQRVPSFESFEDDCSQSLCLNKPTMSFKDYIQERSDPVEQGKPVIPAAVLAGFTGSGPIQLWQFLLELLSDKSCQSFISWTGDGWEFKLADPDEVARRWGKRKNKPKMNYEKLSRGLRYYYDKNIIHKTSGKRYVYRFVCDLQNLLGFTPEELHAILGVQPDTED
A digest of the protocol: as §1

The next assay concerns the target T11, ETV7 (Homo sapiens, UniProt Q9Y603 1-341).
T11 sequence: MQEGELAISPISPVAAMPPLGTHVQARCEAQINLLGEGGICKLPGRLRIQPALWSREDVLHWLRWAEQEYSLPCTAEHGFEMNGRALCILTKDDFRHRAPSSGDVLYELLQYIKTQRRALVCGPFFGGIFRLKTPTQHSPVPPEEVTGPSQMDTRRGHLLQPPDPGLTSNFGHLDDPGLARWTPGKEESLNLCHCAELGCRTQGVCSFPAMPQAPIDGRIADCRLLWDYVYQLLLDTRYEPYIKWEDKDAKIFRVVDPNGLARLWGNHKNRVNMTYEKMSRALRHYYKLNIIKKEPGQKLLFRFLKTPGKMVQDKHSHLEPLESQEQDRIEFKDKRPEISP
A digest of the protocol:
as §1

For the next assay, the target named is T12, ETV3 (Homo sapiens, UniProt P41162-2 1-143).
T12 sequence: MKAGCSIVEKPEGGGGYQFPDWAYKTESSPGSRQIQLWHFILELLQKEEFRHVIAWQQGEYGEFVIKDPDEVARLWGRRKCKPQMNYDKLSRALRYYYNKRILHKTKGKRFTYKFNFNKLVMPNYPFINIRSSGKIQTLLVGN
A digest of the protocol:
as §1

For another assay, the target named is ETV6 (Homo sapiens, UniProt P41212 1-452). A digest of the protocol:
as §1

Chain of SPIB (Q01892 whole entry): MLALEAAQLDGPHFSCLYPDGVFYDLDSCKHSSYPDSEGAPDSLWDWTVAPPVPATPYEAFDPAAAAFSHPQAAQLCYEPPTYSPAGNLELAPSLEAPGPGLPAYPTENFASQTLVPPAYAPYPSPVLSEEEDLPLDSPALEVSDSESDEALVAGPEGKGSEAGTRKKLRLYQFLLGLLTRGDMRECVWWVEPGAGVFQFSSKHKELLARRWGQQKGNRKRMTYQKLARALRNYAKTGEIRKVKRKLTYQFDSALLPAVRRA
Chain of ELF1 (P32519 whole entry): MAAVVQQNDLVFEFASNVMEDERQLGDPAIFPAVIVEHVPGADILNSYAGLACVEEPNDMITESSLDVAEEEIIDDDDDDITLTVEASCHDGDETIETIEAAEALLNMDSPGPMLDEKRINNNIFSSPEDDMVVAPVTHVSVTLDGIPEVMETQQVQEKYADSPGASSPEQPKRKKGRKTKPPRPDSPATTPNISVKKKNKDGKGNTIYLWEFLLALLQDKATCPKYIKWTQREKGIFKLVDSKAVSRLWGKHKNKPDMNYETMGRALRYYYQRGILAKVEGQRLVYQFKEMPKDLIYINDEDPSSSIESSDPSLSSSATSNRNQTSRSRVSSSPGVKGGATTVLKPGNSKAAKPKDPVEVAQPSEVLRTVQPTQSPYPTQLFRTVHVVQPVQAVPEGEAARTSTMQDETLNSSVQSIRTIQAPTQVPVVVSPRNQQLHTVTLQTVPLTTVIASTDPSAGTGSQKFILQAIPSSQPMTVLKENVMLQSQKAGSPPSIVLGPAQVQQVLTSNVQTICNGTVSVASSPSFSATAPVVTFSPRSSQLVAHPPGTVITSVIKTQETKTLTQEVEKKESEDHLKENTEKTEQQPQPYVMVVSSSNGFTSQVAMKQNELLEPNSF
Chain of ETV6 (P41212 whole entry): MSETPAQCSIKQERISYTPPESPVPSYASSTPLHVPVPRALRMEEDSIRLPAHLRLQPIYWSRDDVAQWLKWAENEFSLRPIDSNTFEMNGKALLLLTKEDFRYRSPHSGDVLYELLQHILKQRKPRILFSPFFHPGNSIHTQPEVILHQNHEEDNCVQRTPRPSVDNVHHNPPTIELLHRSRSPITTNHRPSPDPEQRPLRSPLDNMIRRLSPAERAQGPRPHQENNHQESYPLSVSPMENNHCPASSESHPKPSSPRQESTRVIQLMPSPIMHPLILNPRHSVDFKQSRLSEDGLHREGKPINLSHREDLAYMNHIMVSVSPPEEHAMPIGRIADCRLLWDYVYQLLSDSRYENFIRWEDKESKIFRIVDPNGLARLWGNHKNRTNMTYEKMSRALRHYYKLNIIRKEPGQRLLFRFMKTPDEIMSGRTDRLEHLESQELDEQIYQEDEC
Chain of ETV1 (P50549 whole entry): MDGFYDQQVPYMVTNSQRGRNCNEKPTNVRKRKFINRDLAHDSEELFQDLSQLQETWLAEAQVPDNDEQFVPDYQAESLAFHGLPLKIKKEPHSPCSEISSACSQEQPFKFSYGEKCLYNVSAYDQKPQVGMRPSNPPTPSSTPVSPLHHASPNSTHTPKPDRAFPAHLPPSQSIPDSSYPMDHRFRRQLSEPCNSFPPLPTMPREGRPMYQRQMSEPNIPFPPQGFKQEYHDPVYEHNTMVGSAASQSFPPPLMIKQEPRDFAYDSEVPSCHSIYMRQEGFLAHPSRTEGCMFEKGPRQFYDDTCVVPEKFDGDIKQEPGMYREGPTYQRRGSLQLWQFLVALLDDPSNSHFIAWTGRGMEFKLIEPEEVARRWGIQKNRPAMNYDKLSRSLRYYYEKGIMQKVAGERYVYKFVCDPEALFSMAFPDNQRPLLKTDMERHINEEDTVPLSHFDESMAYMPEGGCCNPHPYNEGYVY
Chain of ETV5 (P41161 whole entry): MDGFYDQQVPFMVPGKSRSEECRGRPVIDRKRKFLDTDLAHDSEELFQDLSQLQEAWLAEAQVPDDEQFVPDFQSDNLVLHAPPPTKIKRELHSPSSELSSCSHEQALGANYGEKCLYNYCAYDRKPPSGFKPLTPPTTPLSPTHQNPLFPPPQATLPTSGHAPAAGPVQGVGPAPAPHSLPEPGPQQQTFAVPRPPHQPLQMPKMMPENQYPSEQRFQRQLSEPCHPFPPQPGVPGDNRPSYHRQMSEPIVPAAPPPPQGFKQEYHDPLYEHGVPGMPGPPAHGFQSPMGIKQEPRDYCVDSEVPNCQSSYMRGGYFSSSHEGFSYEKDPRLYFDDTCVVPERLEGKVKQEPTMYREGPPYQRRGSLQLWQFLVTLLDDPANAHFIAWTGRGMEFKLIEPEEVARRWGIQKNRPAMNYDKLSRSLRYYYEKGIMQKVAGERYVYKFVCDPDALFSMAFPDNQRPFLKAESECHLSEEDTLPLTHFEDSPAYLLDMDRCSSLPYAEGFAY
Chain of ELF4 (Q99607 whole entry): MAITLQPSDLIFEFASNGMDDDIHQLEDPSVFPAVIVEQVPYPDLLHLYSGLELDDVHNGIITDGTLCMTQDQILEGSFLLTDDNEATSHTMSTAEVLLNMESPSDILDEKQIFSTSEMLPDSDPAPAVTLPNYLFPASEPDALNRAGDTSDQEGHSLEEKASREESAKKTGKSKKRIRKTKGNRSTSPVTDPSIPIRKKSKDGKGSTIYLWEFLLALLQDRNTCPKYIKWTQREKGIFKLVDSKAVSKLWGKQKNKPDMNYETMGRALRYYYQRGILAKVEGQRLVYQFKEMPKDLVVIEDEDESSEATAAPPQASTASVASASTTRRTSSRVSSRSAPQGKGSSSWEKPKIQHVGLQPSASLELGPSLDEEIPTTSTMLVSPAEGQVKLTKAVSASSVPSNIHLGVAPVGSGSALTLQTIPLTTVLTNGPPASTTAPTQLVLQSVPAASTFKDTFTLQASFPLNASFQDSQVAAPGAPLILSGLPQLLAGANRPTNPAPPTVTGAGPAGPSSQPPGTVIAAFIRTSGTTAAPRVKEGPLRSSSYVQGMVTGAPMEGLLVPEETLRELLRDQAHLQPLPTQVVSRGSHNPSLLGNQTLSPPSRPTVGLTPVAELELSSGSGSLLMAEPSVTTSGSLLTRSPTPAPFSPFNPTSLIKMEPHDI

On to ATAATG, for which the binding signal in the assay with ELK1 was 1.1 fold enrichment (6-mer frequency, TF over GST control); in the assay with GABPA, 1.06 fold enrichment (6-mer frequency, TF over GST control); with ERG, 1.03 fold enrichment (6-mer frequency, TF over GST control); with ELF1, 1.11 fold enrichment (6-mer frequency, TF over GST control); with EHF, 1.14 fold enrichment (6-mer frequency, TF over GST control); with SPI1, 1.07 fold enrichment (6-mer frequency, TF over GST control). Further, the binding signal in the assay with SPIB is 1.19 fold enrichment (6-mer frequency, TF over GST control); in the assay with FEV, 1.08 fold enrichment (6-mer frequency, TF over GST control); with ETV5, 1.09 fold enrichment (6-mer frequency, TF over GST control); in the assay with ELF4 it was 1.06 fold enrichment (6-mer frequency, TF over GST control); with ELK4 it was 1.16 fold enrichment (6-mer frequency, TF over GST control); in the assay with ELF3 it was 1.03 fold enrichment (6-mer frequency, TF over GST control). For the same sequence, the binding signal with ETV1 is 1.16 fold enrichment (6-mer frequency, TF over GST control); in the assay with ERF, 1.09 fold enrichment (6-mer frequency, TF over GST control); with ETV3L it was 1.2 fold enrichment (6-mer frequency, TF over GST control); in the assay with ETS2 it was 1.14 fold enrichment (6-mer frequency, TF over GST control); with ETV7, 1.01 fold enrichment (6-mer frequency, TF over GST control); with ETV3 it was 1.09 fold enrichment (6-mer frequency, TF over GST control). In addition, in the assay with ETV6, the binding signal is 1.09 fold enrichment (6-mer frequency, TF over GST control).
